Experimental data from PMC11102866, “Nucleosome-bound NR5A2 structure reveals pioneer factor mechanism by DNA minor groove anchor competition”.
Where a chain is given by its changes, count along the chain named. Numbers in names are those of the source.

B1: 110 (nucleosome)
DNA 1: ATCCTGGAGAATCCCGGTGCCGAGGCCGCTCAATTGGTCGTAGACAGCTCTAGCACCGCTTAAACGCACGTACGCGCTGTCCCCCGCGTTTTAACCGCCAAGGGGATTACTCTCAAGGCCACAGGCACGTGTCAGATATATACATCCTGTGAT
DNA 2: ATCACAGGATGTATATATCTGACACGTGCCTGTGGCCTTGAGAGTAATCCCCTTGGCGGTTAAAACGCGGGGGACAGCGCGTACGTGCGTTTAAGCGGTGCTAGAGCTGTCTACGACCAATTGAGCGGCCTCGGCACCGGGATTCTCCAGGAT
modifications: reconstituted with mouse histones H2A, H2B, H3.3 and H4
B2: 12 (nucleosome)
DNA 1: ATCCTGGAGAATCCTCAAGGCCAGGCCGCTCAATTGGTCGTAGACAGCTCTAGCACCGCTTAAACGCACGTACGCGCTGTCCCCCGCGTTTTAACCGCCAAGGGGATTACTCCCTAGTCTCCAGGCACGTGTCAGATATATACATCCTGTGAT
DNA 2: ATCACAGGATGTATATATCTGACACGTGCCTGGAGACTAGGGAGTAATCCCCTTGGCGGTTAAAACGCGGGGGACAGCGCGTACGTGCGTTTAAGCGGTGCTAGAGCTGTCTACGACCAATTGAGCGGCCTGGCCTTGAGGATTCTCCAGGAT
modifications: reconstituted with mouse histones H2A, H2B, H3.3 and H4
B3: 13 (nucleosome)
DNA 1: B2 DNA 1 with T15C, C16T, A17C, G19A, C21G, A23C, G24A
DNA 2: B2 DNA 2 with C130T, T131G, G133C, C135T, T137G, G138A, A139G
modifications: reconstituted with mouse histones H2A, H2B, H3.3 and H4
B4: 106 (nucleosome)
DNA 1: ATCCTGGAGAATCCCGGTGCCGAGGCCGCTCAATTGGTCGTAGACAGCTCTAGCACCGCTTAAACGCACGTACGCGCTGTCCCCCGCGTTTTAACCGCCAAGGGGATTTCAAGGCCATCTCCAGGCACGTGTCAGATATATACATCCTGTGAT
DNA 2: ATCACAGGATGTATATATCTGACACGTGCCTGGAGATGGCCTTGAAATCCCCTTGGCGGTTAAAACGCGGGGGACAGCGCGTACGTGCGTTTAAGCGGTGCTAGAGCTGTCTACGACCAATTGAGCGGCCTCGGCACCGGGATTCTCCAGGAT
modifications: reconstituted with mouse histones H2A, H2B, H3.3 and H4
B5: 107 (nucleosome)
DNA 1: B4 DNA 1 with T109A, C110T, A111C, G113A, C115G, A117C, T118A
DNA 2: B4 DNA 2 with A36T, T37G, G39C, C41T, T43G, G44A, A45T
modifications: reconstituted with mouse histones H2A, H2B, H3.3 and H4
B6: 108 (nucleosome)
DNA 1: B1 DNA 1 with T113A, C114A, A115G, A116G, G117C, G118C, C119A, C120T, A121C
DNA 2: B1 DNA 2 with T33G, G34A, G35T, C36G, C37G, T38C, T39C, G40T, A41T
modifications: reconstituted with mouse histones H2A, H2B, H3.3 and H4
B7: 109 (nucleosome)
DNA 1: B1 DNA 1 with C112T, T113C, C114A, A116G, G118C, C120A, A121C
DNA 2: B1 DNA 2 with T33G, G34T, C36G, T38C, G40T, A41G, G42A
modifications: reconstituted with mouse histones H2A, H2B, H3.3 and H4
B8: 111 (nucleosome)
DNA 1: B1 DNA 1 with T113C, C114T, A115C, G117A, C119G, A121C, C122A
DNA 2: B1 DNA 2 with G32T, T33G, G35C, C37T, T39G, G40A, A41G
modifications: reconstituted with mouse histones H2A, H2B, H3.3 and H4
B9: 112 (nucleosome)
DNA 1: B1 DNA 1 with T113C, A115T, A116C, G117A, G118A, C119G, C120G, A121C
DNA 2: B1 DNA 2 with T33G, G34C, G35C, C36T, C37T, T38G, T39A, A41G
modifications: reconstituted with mouse histones H2A, H2B, H3.3 and H4
B10: 102 (nucleosome)
DNA 1: ATCCTGGAGAATCCCGGTGCCGAGGCCGCTCAATTGGTCGTAGACAGCTCTAGCACCGCTTAAACGCACGTACGCGCTGTCCCCCGCGTTTTAACCGCCAAGGGTCAAGGCCACTAGTCTCCAGGCACGTGTCAGATATATACATCCTGTGAT
DNA 2: ATCACAGGATGTATATATCTGACACGTGCCTGGAGACTAGTGGCCTTGACCCTTGGCGGTTAAAACGCGGGGGACAGCGCGTACGTGCGTTTAAGCGGTGCTAGAGCTGTCTACGACCAATTGAGCGGCCTCGGCACCGGGATTCTCCAGGAT
modifications: reconstituted with mouse histones H2A, H2B, H3.3 and H4
B11: 104 (nucleosome)
DNA 1: B1 DNA 1 with T108C, C110A, T111G, C112G, T113C, G118T, C120T, A121C
DNA 2: B1 DNA 2 with T33G, G34A, C36A, A41G, G42C, A43C, G44T, A46G
modifications: reconstituted with mouse histones H2A, H2B, H3.3 and H4
B12: 103 (nucleosome)
DNA 1: B10 DNA 1 with T105G, C106T, A107C, G109A, C111G, A113C, C114A
DNA 2: B10 DNA 2 with G40T, T41G, G43C, C45T, T47G, G48A, A49C
modifications: reconstituted with mouse histones H2A, H2B, H3.3 and H4
B13: 105 (nucleosome)
DNA 1: B4 DNA 1 with T109C, C110A, A112G, G114C, C116A, A117G
DNA 2: B4 DNA 2 with T37C, G38T, C40G, T42C, G44T, A45G
modifications: reconstituted with mouse histones H2A, H2B, H3.3 and H4
B14: 1 (nucleosome)
DNA 1: ATCTCAAGGCCACCCGGTGCCGAGGCCGCTCAATTGGTCGTAGACAGCTCTAGCACCGCTTAAACGCACGTACGCGCTGTCCCCCGCGTTTTAACCGCCAAGGGGATTACTCCCTAGTCTCCAGGCACGTGTCAGATATATACATCCTGTGAT
DNA 2: ATCACAGGATGTATATATCTGACACGTGCCTGGAGACTAGGGAGTAATCCCCTTGGCGGTTAAAACGCGGGGGACAGCGCGTACGTGCGTTTAAGCGGTGCTAGAGCTGTCTACGACCAATTGAGCGGCCTCGGCACCGGGTGGCCTTGAGAT
modifications: reconstituted with mouse histones H2A, H2B, H3.3 and H4
B15: 2 (nucleosome)
DNA 1: B14 DNA 1 with T4C, C5T, A6C, G8A, C10G, A12C, C13A
DNA 2: B14 DNA 2 with G141T, T142G, G144C, C146T, T148G, G149A, A150G
modifications: reconstituted with mouse histones H2A, H2B, H3.3 and H4

Biological target: NR5A2 wild type;histone octamer (Homo sapiens;, UniProt O00482;C0HKE1;Q6ZWY9;P84244;P62806 1-541;2-130;2-126;2-136;2-103, |)
Test: SeEN-seq (EMSA of nucleosome library followed by sequencing); 0.8 uM human NR5A2; 20 mM Tris-HCl pH 7.5, 120 mM NaCl, 1 mM MgCl2, 10 uM ZnCl2, 1 mM DTT, 100 ug/ml BSA, room temperature, 30 min; 0.1 uM nucleosome library; high values mean tight binding

Binder	binding signal
B1	0.939 log2 enrichment (bound/unbound, relative to Widom 601)
B2	4.6 log2 enrichment (bound/unbound, relative to Widom 601)
B3	4.51 log2 enrichment (bound/unbound, relative to Widom 601)
B4	1.84 log2 enrichment (bound/unbound, relative to Widom 601)
B5	0.733 log2 enrichment (bound/unbound, relative to Widom 601)
B6	0.869 log2 enrichment (bound/unbound, relative to Widom 601)
B7	0.938 log2 enrichment (bound/unbound, relative to Widom 601)
B8	1.01 log2 enrichment (bound/unbound, relative to Widom 601)
B9	0.87 log2 enrichment (bound/unbound, relative to Widom 601)
B10	0.685 log2 enrichment (bound/unbound, relative to Widom 601)
B11	1.03 log2 enrichment (bound/unbound, relative to Widom 601)
B12	0.782 log2 enrichment (bound/unbound, relative to Widom 601)
B13	1.55 log2 enrichment (bound/unbound, relative to Widom 601)
B14	6.41 log2 enrichment (bound/unbound, relative to Widom 601)
B15	6.87 log2 enrichment (bound/unbound, relative to Widom 601)

Biological target: mouse Nr5a2 wild type;histone octamer (Mus musculus;, UniProt P45448;C0HKE1;Q6ZWY9;P84244;P62806 1-560;2-130;2-126;2-136;2-103, |)
Test: SeEN-seq (EMSA of nucleosome library followed by sequencing); 1.2 uM mouse Nr5a2; 20 mM Tris-HCl pH 7.5, 120 mM NaCl, 1 mM MgCl2, 10 uM ZnCl2, 1 mM DTT, 100 ug/ml BSA, room temperature, 30 min; 0.1 uM nucleosome library; high values mean tight binding

Binder	binding signal
B1	0.962 log2 enrichment (bound/unbound, relative to Widom 601)
B2	4.25 log2 enrichment (bound/unbound, relative to Widom 601)
B3	3.55 log2 enrichment (bound/unbound, relative to Widom 601)
B4	1.23 log2 enrichment (bound/unbound, relative to Widom 601)
B5	0.834 log2 enrichment (bound/unbound, relative to Widom 601)
B6	0.815 log2 enrichment (bound/unbound, relative to Widom 601)
B7	0.719 log2 enrichment (bound/unbound, relative to Widom 601)
B8	1.02 log2 enrichment (bound/unbound, relative to Widom 601)
B9	0.753 log2 enrichment (bound/unbound, relative to Widom 601)
B10	0.658 log2 enrichment (bound/unbound, relative to Widom 601)
B11	0.764 log2 enrichment (bound/unbound, relative to Widom 601)
B12	0.764 log2 enrichment (bound/unbound, relative to Widom 601)
B13	1.09 log2 enrichment (bound/unbound, relative to Widom 601)
B14	5.85 log2 enrichment (bound/unbound, relative to Widom 601)
B15	5.51 log2 enrichment (bound/unbound, relative to Widom 601)
